# From PubChem BioAssay
# eIF4E-4G inh – eIF4E/eIF4G interaction inhibition in translation initiation. P63073+Q04637. 220,000 compounds, 0.37% hits. TR-FRET eIF4E-eIF4GI(517-606) binding, 2 h. inhibition, % at 21.7 µM;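 active = inhibition above about 30%, limit read from the data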;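 note: 0% = full FRET control wells and 100% = background wells lacking eIF4GI fragment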
# eIF4H FP inh – inhibitors of RNA binding by human eIF4H | inhibition, % at 35 µM | eIF4H fluorescence polarization binding assay | Q15056 | 290,000 compounds, 0.94% hits;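 note: calls also rest on retests at 20 µM and on dose response follow-up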
# PABP FP inh – blocks human PABP binding to poly(A) RNA; P11940; fluorescence polarization; calls only at 35 µM; 290,000 compounds, 1% hits; AID 2014;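 note: calls also rest on retests at 20 µM and on dose response follow-up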
# PABP1 MLLE inh – blocks PAM2 peptide binding to the PABP1 MLLE domain; P11940; GST-MLLE / FITC-PAM2 fluorescence polarization; inhibition, % at 20 µM; 360,000 compounds, 0.36% hits; in the data active = inhibition above about 35%, passing the limit was not always enough;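 note: plate controls were DMSO wells with GST-MLLE for no effect and wells lacking GST-MLLE protein for full effect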
# PERK inhibitor – blocks human PERK kinase; Q9NZJ5; CHO PERK-DD fusion, SEAP luminescence translation reporter; inhibition, % at 5.6 µM; 220,000 compounds, 0.17% hits; AID 1416;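 active = inhibition above the mean inhibition of all tested compounds plus 3 SD, set separately per screening campaign, cut at about 2.9% in these data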;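 note: PERK kinase domain activated by AP20187 dimerizer at 100 nM; 0% = DMSO with dimerizer and 100% = rapamycin at 8.4 µM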
# * marks the source's active call; other numbers are inactive results; i = inactive; ? = inconclusive; · = not tested or not shown; + = active, no number. Sampled rows, rich in hits. Any-hit rate of the full collection: about 1.6%. Unless noted, the rule behind the calls is not given here.
SMILES,eIF4E-4G inh,eIF4H FP inh,PABP FP inh,PABP1 MLLE inh,PERK inhibitor
CCN(CC)c1ccc(N/C(N)=N/c2nc(C(F)(F)F)cc(=O)[nH]2)cc1,2.7,+,+,-5.2,0.6
CCOc1cccc(C(=O)Nc2ccc(N(CC)CC)cc2)c1,0.3,4.2,i,6.9,-0.2
CCCCC1=CC2=C(c3ccco3)C(=O)C(C)(OC(=O)c3ccc(OC)cc3)C(=O)C2=CN1c1ccccc1 (centres undefined),-1.1,111.0,+,-1.9,·
N#C/C(=C\c1ccc[nH]1)C(=O)Nc1ccccc1[N+](=O)[O-],·,78.6*,+,-17.0,·
COc1ccc(Cc2nnc(NC(=O)CS(=O)(=O)c3ccccc3)s2)cc1OC,·,6.9,i,6.5,·
CCOC(=O)c1c(S(=O)(=O)NCC(=O)Nc2cc(C)ccc2OC)c(C)n(C)c1C,·,·,·,-6.3,·
O=c1c(-c2c(O)cc(O)c3c(=O)cc(-c4ccc(O)cc4)oc23)c(-c2ccc(O)cc2)oc2cc(O)cc(O)c12,2.4,94.7*,+,-14.3,·
Nc1cccn2c(-c3ccc(Cl)c(Cl)c3)cnc12,0.2,94.9*,+,-49.1,0.5
C/C(=N\Nc1ccc(C(=O)O)cc1)c1ccc(Br)cc1,0.0,50.9*,i,13.9,1.5
CCOC(=O)c1cnc(-n2[nH]c(C)cc2=O)[nH]c1=O,-2.7,99.8*,+,-5.4,2.2
O=C(Cn1cc(C(F)(F)F)cc(Cl)c1=O)NCc1ccc(F)cc1,·,10.8,i,3.4,·
CC(=O)Nc1cccc(NC(=S)Nc2ccc(F)c(Cl)c2)c1,92.5*,16.9,i,25.4,0.8
COC(=O)c1cccc(NC(=O)CSc2nc(O)c(-c3ccccc3)c(=O)[nH]2)c1,2.2,?,+,28.5,0.8
COc1ccc2c3c([nH]c2c1)[C@H]1C[C@H]2[C@H](C[C@@H](O)[C@H](OC)[C@H]2C(=O)O)CN1CC3,·,·,·,-2.7,·
Cc1cc2c(=O)n(C)c(SCC(=O)Nc3ccccc3C)nc2s1,·,·,·,2.2,·
CCc1ccc(C(=O)CSc2ncn[nH]2)cc1,31.7*,-6.3,i,29.1,1.4
O=C(NCc1cccc2ccccc12)c1cccs1,·,·,·,14.2,·
CC(=O)Nc1c(Nc2ccccc2)c2ccccc2oc1=O,-0.9,-7.4,i,47.2*,0.5
Cc1ccc(-c2nc3ncccn3c2NC2CCCCC2)o1,3.5,53.5*,+,-27.2,-1.1
COc1ccccc1NC(=O)Nc1ccccc1N1CCOCC1,2.8,6.5,i,6.6,-0.6
CCCCn1c(N)c(N(CC(C)C)C(=O)c2ccc([N+](=O)[O-])o2)c(=O)[nH]c1=O,·,·,·,-7.9,·
C=CCN1CN(S(=O)(=O)c2cccs2)c2nc3ccccc3nc21,0.1,82.2*,+,-15.2,-1.5
COc1ccc(CC(=O)O/N=C(\N)c2cccc([N+](=O)[O-])c2)cc1,3.6,?,+,6.4,-0.1
CC(/C=C/c1ccco1)=N\NC(=O)c1cccnc1,-6.0,30.0,i,6.6,2.0
CC1(c2ccc3noc(-c4ccc(F)cc4)c3c2)OCCO1,-1.8,10.8,i,67.7*,0.4
SMILES,eIF4E-4G inh,eIF4H FP inh,PABP FP inh,PABP1 MLLE inh,PERK inhibitor
COc1cc([C@@H]2OC[C@@H]3[C@H]2CO[C@@H]3c2ccc3c(c2)OCO3)ccc1O,·,·,·,8.5,·
COc1ccc(NC(=O)CSc2nnc(NC(C)=O)s2)c([N+](=O)[O-])c1,-2.5,2.0,i,36.8*,0.0
Cc1ccc(F)c(S(=O)(=O)NC(=O)C2(C)CCN2C(=O)CCc2ccccc2)c1 (centres undefined),·,·,·,-2.2,·
CN(C)S(=O)(=O)c1cccc(-n2sc3ccccc3c2=O)c1,55.6*,-7.6,i,29.4,0.0
Cc1ccc([C@H]2N[C@]3(CCCN(Cc4ccc(F)cc4)C3=O)[C@H]3C(=O)N(C)C(=O)[C@@H]23)cc1,·,·,·,4.4,·
O=C1/C(=C/c2cccs2)CCC/C1=C\c1cccs1,·,71.9*,+,-20.3,·
O=C(CNC(=O)c1ccccc1F)N/N=C\C=C\c1ccccc1,·,-1.2,?,6.9,·
C=CCn1c(COc2ccc(OC)cc2)nnc1SCn1nnc2ccccc2c1=O,-1.6,+,+,-40.0,-0.2
O=Nc1c(O)[nH]c2ccc(F)cc12,-1.0,7.2,i,-2.2,-0.1
Cn1c(C2=C(O)CN(Cc3ccccc3)C2=N)nc2ccccc21,0.6,-10.2,i,-1.8,-0.5
COC(=O)c1ccc(CC(=O)c2c(C)cc(O)cc2O)o1,12.3,79.9*,+,1.0,0.9
Clc1ccc(C2Nc3cccc4cccc(c34)N2)cc1,·,85.5*,+,18.3,·
COc1ccc(C(=O)NCC(=O)OC2CCCCC2=O)cc1 (centres undefined),-2.7,100.5,i,2.5,3.6*
CC(=O)Nc1ccc(OCCCNC(=O)c2c(-c3ccccc3)noc2C)cc1,35.3*,-8.3,i,-3.1,-1.4
CC(=O)Nc1cccc(C(=O)/C=C/c2ccco2)c1,2.1,22.5,i,4.4,1.6
CNC(=O)[C@@H]1CCC(=O)N1,·,·,·,-4.9,·
Nc1nc(-c2ccc3c(c2)CCO3)cs1,-0.4,0.1,+,13.3,0.0
CCOC(=O)/C(C#N)=C/c1ccc(OC(=O)c2ccccn2)cc1,30.7*,0.8,i,-5.2,0.3
O=C(O)c1cc(-c2ccccc2)n(-c2ccccc2C(=O)O)n1,42.1*,0.1,i,-0.4,0.6
CCCc1nc2cc(CC(=O)OC)ccc2o1,5.5,0.5,i,0.5,3.1*
Cc1cccc(/N=C/c2c(O)cc(C)oc2=O)n1,-1.9,78.2*,+,-12.4,1.2
C[n+]1cccc(C2C(C#N)=C(N)Oc3c2ccc2ccccc32)c1 (centres undefined),2.8,32.5,+,-62.6,2.1
O=[N+]([O-])c1cccnc1-n1cnc2ccccc21,5.3,45.5,i,25.5,0.1
CN1c2ccccc2C(O)=C(C(=S)Nc2ccccc2)S1(=O)=O,1.4,0.6,i,29.1,1.0
Cc1ccc2c(c1)S/C(=C\c1cccc[n+]1C)N2CCO,·,-5.6,+,-144.3,·
SMILES,eIF4E-4G inh,eIF4H FP inh,PABP FP inh,PABP1 MLLE inh,PERK inhibitor
CCCc1cc(=O)oc2cc(OCC(=O)NC(Cc3c[nH]c4ccc(O)cc34)C(=O)O)c(Cl)cc12 (centres undefined),·,52.0*,+,-13.2,·
CCN(CC)CCCC(C)NC(=O)c1ccc(C(F)(F)F)cc1 (centres undefined),0.6,+,+,-3.6,0.5
Cc1cc(-c2ccccc2)nc(Nc2nc3c(C)cccc3c(=O)[nH]2)n1,·,·,·,-18.2,·
N#C/C(=C\c1ccc2c(c1)OCO2)C(N)=S,-2.3,0.2,i,21.0,0.9
COc1ccc(OC)c(NC(=O)COC(=O)c2cc3c(s2)CCC3)c1,36.5*,?,?,-5.4,0.5
O=[N+]([O-])C(/C=C(\Cl)[N+](=O)[O-])=C1N(Cc2ccc(Cl)nc2)CCN1Cc1ccc(Cl)nc1,-7.3,?,+,-82.3,-0.3
COc1ccccc1C(=O)N/C(=C/c1ccco1)C(=O)Nc1cccc(C(=O)O)c1,·,66.8*,+,-21.3,·
